Screens deposited in PubChem BioAssay by Broad Institute.
Only a sample is shown.
aSyn 5UTR act – Activators via SNCA 5'UTR binding, MLPCN. alpha-synuclein 5'UTR reporter, activators screen. activity score, % (tested at 7.5 µM), hits read low. hit rate 7.1% among 300,000. AID 1814, 2009; in the data active means activity score below about -60%
Starred values were filed as active, the others as inactive.

O=C(Cc1ccccc1)Nc1nc(-c2cccs2)cs1 was read as aSyn 5UTR act -136.1*.
O=C(NC(=S)Nc1nc2ccccc2s1)c1cccs1 was read as aSyn 5UTR act -136.1*.
Screening Cn1nc(C(=O)Nc2ccc(S(=O)(=O)NCc3ccco3)cc2)c2ccccc2c1=O returned aSyn 5UTR act -96.4*.
Cc1ccc(-c2nc(N/N=C/c3ccccc3[N+](=O)[O-])c3ccccc3n2)cc1 was read as aSyn 5UTR act -267.0*.
`COc1cc(CNCCO)ccc1OCC(=O)Nc1ccc(Br)cc1` gave aSyn 5UTR act -68.9*.
For CCCOc1ccc(-c2nnc(-c3ccncc3)o2)cc1 the results were aSyn 5UTR act -80.4*.
`O=[N+]([O-])c1ccc(C2=NN(c3ccccc3)C(c3ccco3)C2)cc1` (stereo not drawn) gave aSyn 5UTR act -74.9*.
`CC1=Nn2c(nc3sc4c(c3c2=O)CCCC4)SC1` gave aSyn 5UTR act -141.9*.
Screening CCC(=O)NCCc1nc2cc(NC(=O)c3ccccc3Cl)ccc2n1C returned aSyn 5UTR act -77.6*.
For Fc1ccc(/C=N/Nc2ncnc3nc[nH]c23)cc1F the results were aSyn 5UTR act -74.4*.
Screening COC(=O)c1ccc2nc(Nc3nc4ccc(F)cc4s3)sc2c1 returned aSyn 5UTR act 75.1.
`O=S(=O)(c1ccccc1)N1CCN(c2nc3ccccc3s2)CC1` gave aSyn 5UTR act -82.5*.
`COc1cccc(/C=N/Nc2ccc([N+](=O)[O-])cn2)c1O` gave aSyn 5UTR act 102.1.
Screening Cc1cccc(CCNc2nc3ccc(C)cc3n3cnnc23)c1 returned aSyn 5UTR act -155.7*.
Screening O=C(Nc1ccc(Cl)cc1)C1=Cc2ccccc2OC1 returned aSyn 5UTR act -149.9*.
c1ccc(Cc2cc(-c3ccccc3)on2)cc1 was read as aSyn 5UTR act -129.5*.
`Cc1cccc(N2C(=O)c3cccc4c(N5CCCCC5)c([N+](=O)[O-])cc(c34)C2=O)c1C` gave aSyn 5UTR act 61.7.
O=C(Nc1nnc(-c2ccco2)s1)C1CC1 was read as aSyn 5UTR act -76.3*.
`Cc1c(OCC(=O)Nc2cccnc2)ccc2c3c(c(=O)oc12)CCC3` gave aSyn 5UTR act 57.7.
Screening CC(=O)c1ccc(NC(=S)NCc2ccco2)cc1 returned aSyn 5UTR act -66.7*.
O=C(Nc1ccc(Cl)cc1)c1ccc2c(=O)n3c(nc2c1)CCCCC3 was read as aSyn 5UTR act -119.9*.
CCc1nnc(NC(=O)CSc2ccc(-c3ccc(-n4cccn4)cc3)nn2)s1 was read as aSyn 5UTR act -98.4*.
`CCCC(=O)Nc1ccc(C#Cc2ccccc2)cc1` gave aSyn 5UTR act -67.5*.
Screening O=C(/C=C/c1ccco1)Nc1cccnc1 returned aSyn 5UTR act -122.1*.
`CCC(=O)Nc1cccc(-c2nnc(-c3ccccc3)o2)c1` gave aSyn 5UTR act -201.3*.
`COc1cccc(-c2nnc(-c3ccco3)o2)c1` gave aSyn 5UTR act -146.8*.
Screening COc1ncccc1-c1nnn(-c2ccc(Cl)c(Cl)c2)n1 returned aSyn 5UTR act -169.0*.
CCCN1CCC(=O)N([C@H](CSc2ccc(C)cc2)c2ccccc2)CC1 was read as aSyn 5UTR act -181.0*.
Screening Oc1ccc(-c2cnc3ccccc3n2)cc1 returned aSyn 5UTR act -72.3*.
`Cc1cc(C(=O)Nc2ccc3c(c2)OCCO3)c(C)o1` gave aSyn 5UTR act -113.4*.
Screening CCN1CCN(c2nc3sc4c(c3c3ncnn23)CC(C)CC4)CC1 (stereo not drawn) returned aSyn 5UTR act -63.9*.
For COCCOC(=O)c1[nH]c2c(c1C)C(=O)CC(c1ccccc1)C2 (stereo not drawn) the results were aSyn 5UTR act 77.7.
`COc1ccc(-c2nc3cc(NC(=S)NC(=O)Cc4ccccc4)ccc3o2)cc1` gave aSyn 5UTR act -143.2*.
Cc1ccc(NC(=O)/C=C/c2ccco2)nc1 was read as aSyn 5UTR act -63.5*.
`O=C(O)Cc1sc(N/N=C\c2ccccc2)nc1-c1ccccc1` gave aSyn 5UTR act -255.9*.
COc1ccc(-c2cc(=O)c3ccccc3s2)cc1 was read as aSyn 5UTR act -248.0*.
For CN(C)S(=O)(=O)c1ccc2nc(NC(=O)c3cccnc3)sc2c1 the results were aSyn 5UTR act -68.4*.
`CCOC(=O)c1[nH]c2ccccc2c1NC(=S)Nc1ccccc1` gave aSyn 5UTR act -69.5*.
`CC(=O)Nc1ccc2c(c1)ncn2-c1ccccc1` gave aSyn 5UTR act -110.0*.
Screening COc1ccc(-n2cnc3sc(-c4ccccc4)cc3c2=O)cc1 returned aSyn 5UTR act -118.5*.
Screening COc1cc(C2NC(=S)NC(O)(C(F)(F)F)C2C(=O)c2cccs2)cc(OC)c1O (stereo not drawn) returned aSyn 5UTR act -95.1*.
O=C(N/N=C/c1cc(Br)cc(Cl)c1O)c1ccc2c(c1)OCO2 was read as aSyn 5UTR act 50.0.
`CCOc1ccc(NC(=S)c2ccncc2)cc1` gave aSyn 5UTR act -109.7*.
Cc1ccnc2nc(NC(=O)c3ccco3)nn12 was read as aSyn 5UTR act -80.8*.
O=C(N=Nc1c(O)n(C2OC(=O)c3ccccc32)c2ccccc12)c1ccco1 (stereo not drawn) was read as aSyn 5UTR act -109.5*.
For COc1cc(Cl)ccc1OCc1cc(C(=O)N(C)CC2CCCCO2)no1 (stereo not drawn) the results were aSyn 5UTR act -138.9*.
`COc1ccc2cc(C(=O)N3CCC(Cc4ccccc4)CC3)[nH]c2c1` gave aSyn 5UTR act -76.5*.
`Cn1c(SCc2ccccc2[N+](=O)[O-])nnc1-c1cccnc1` gave aSyn 5UTR act -68.4*.
`CC(=O)Nc1ccc(C(=O)Cn2nnc3ccccc3c2=O)cc1` gave aSyn 5UTR act -65.7*.
`C/C(=N/NC(=O)c1cccs1)c1cccc(N)c1` gave aSyn 5UTR act -86.4*.
CC(=O)c1ccc(N(C(=O)Cn2nnc3ccccc32)C(C(=O)NCc2ccccc2)c2ccccn2)cc1 (stereo not drawn) was read as aSyn 5UTR act -105.8*.
`O=[N+]([O-])c1cccc(-c2ccc(C(=S)N3CCOCC3)o2)c1` gave aSyn 5UTR act -107.1*.
For Cc1cccc(NC(=O)CSc2nccn2Cc2ccco2)c1 the results were aSyn 5UTR act -88.9*.
`CCOC(=O)c1ccc(NC(=O)C(=O)NCc2ccco2)cc1` gave aSyn 5UTR act -81.6*.
`Fc1ccccc1N1CCN(c2cnc3ccccc3n2)CC1` gave aSyn 5UTR act -69.9*.
For O=C1CCNc2cc3ccccc3cc21 the results were aSyn 5UTR act 77.7.
`CCOc1ccccc1-n1nnnc1SCc1nc2ccccc2s1` gave aSyn 5UTR act -233.5*.
Screening NC(=O)C1CCN(C(=O)CCSc2ccccc2)CC1 returned aSyn 5UTR act -102.8*.
`Cc1ccccc1NC(=O)CSc1nnc(-c2ccccn2)o1` gave aSyn 5UTR act -77.1*.
Screening Cc1ccc(N=Cc2c(O)ccc3ccccc23)cc1F returned aSyn 5UTR act -111.4*.
For COc1ccc(-c2cc(C(=O)Nc3ccc(C)c(N)c3)c3ccccc3n2)cc1 the results were aSyn 5UTR act -82.0*.
Screening COc1ccc(CNC(=O)c2nc(S(=O)(=O)Cc3ccccc3)ncc2Cl)cc1 returned aSyn 5UTR act 48.8.
`COc1cc(/C=N/Nc2ccc3ccccc3c2)ccc1OC(=O)c1ccco1` gave aSyn 5UTR act -76.2*.
C/C(=N/Nc1ccccc1C(=O)O)c1cccs1 was read as aSyn 5UTR act -88.7*.
